Data as given in ChEMBL document CHEMBL1961873, “Compounds: GSK PKIS; Assays: Nanosyn kinase panel” (2012).

How the values were obtained:
[1] = biological target: High affinity nerve growth factor receptor (Homo sapiens) (UniProt P04629); conditions: at 1 µM;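 note: each value is the mean percent inhibition of TRKA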
[2] = biological target: BDNF/NT-3 growth factors receptor (Homo sapiens) (UniProt Q16620); conditions: at 0.1 µM
[3] = biological target: BDNF/NT-3 growth factors receptor (Homo sapiens) (UniProt Q16620); conditions: at 1 µM
[4] = biological target: NT-3 growth factor receptor (Homo sapiens) (UniProt Q16288); conditions: at 0.1 µM
[5] = biological target: NT-3 growth factor receptor (Homo sapiens) (UniProt Q16288); conditions: at 1 µM
[6] = biological target: T1, Tyrosine-protein kinase TXK (Homo sapiens) (UniProt P42681); conditions: at 0.1 µM
T1 sequence (whole entry): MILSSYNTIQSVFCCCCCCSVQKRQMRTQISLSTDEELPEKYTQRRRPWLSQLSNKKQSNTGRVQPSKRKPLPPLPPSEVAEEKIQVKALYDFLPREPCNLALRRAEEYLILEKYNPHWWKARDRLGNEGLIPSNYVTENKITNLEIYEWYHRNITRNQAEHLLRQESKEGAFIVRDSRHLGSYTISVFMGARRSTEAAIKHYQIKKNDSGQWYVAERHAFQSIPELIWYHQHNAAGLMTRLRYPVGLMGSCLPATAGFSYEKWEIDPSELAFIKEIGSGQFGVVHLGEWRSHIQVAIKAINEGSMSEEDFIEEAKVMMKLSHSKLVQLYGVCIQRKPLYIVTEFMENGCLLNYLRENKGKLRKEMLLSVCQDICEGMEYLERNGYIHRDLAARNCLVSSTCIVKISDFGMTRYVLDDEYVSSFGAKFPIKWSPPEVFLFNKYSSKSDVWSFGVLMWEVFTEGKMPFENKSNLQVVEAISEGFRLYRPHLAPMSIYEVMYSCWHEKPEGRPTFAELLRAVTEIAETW

[7] = biological target: T1, Tyrosine-protein kinase TXK (Homo sapiens); conditions: at 1 µM
[8] = biological target: Non-receptor tyrosine-protein kinase TYK2 (Homo sapiens) (UniProt P29597); conditions: at 0.1 µM;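 note: each value is a mean of the inhibition readings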
[9] = biological target: T2, Dual specificity protein kinase TTK (Homo sapiens) (UniProt P33981); conditions: at 1 µM;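 note: reported figures are mean TTK inhibition at 1 µM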
T2 sequence (whole entry): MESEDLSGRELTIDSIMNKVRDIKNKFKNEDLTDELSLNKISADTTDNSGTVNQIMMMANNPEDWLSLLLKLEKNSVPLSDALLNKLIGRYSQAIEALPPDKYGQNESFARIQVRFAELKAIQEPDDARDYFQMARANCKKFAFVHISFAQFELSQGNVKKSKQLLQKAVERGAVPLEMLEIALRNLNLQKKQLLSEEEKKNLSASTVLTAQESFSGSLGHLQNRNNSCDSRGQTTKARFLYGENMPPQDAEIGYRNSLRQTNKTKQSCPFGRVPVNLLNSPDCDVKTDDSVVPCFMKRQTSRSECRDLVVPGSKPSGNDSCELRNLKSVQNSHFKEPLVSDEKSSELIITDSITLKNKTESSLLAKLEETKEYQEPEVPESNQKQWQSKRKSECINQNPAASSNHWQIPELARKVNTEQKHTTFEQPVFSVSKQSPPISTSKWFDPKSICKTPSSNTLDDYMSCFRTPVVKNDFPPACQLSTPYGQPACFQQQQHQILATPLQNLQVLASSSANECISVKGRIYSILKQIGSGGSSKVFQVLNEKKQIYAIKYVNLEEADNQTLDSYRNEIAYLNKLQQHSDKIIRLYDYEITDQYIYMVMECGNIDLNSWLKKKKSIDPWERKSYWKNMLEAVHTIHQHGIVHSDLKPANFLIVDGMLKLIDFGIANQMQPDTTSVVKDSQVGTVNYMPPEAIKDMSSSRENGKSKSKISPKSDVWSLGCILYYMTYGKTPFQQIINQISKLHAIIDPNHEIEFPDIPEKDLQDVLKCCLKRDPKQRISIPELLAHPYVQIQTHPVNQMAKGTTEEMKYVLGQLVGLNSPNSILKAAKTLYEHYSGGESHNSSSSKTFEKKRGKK

[10] = biological target: T3, Aurora kinase A (Homo sapiens) (UniProt O14965); conditions: at 0.1 µM
T3 sequence (whole entry): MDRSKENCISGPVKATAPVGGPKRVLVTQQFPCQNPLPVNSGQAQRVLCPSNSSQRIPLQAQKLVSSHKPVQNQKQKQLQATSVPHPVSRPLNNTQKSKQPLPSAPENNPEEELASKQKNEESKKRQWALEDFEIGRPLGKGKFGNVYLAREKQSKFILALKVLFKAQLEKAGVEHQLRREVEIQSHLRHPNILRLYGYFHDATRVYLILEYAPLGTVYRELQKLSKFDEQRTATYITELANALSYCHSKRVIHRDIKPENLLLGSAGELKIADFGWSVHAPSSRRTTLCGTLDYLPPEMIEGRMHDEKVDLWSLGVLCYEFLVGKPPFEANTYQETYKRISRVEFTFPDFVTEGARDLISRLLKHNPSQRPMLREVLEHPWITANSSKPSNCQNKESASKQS

[11] = biological target: T3, Aurora kinase A (Homo sapiens); conditions: at 1 µM
[12] = biological target: Aurora kinase B (Homo sapiens) (UniProt Q96GD4); conditions: at 0.1 µM
[13] = biological target: Aurora kinase B (Homo sapiens) (UniProt Q96GD4); conditions: at 1 µM
[14] = biological target: T4, Aurora kinase C (Homo sapiens) (UniProt Q9UQB9); conditions: at 0.1 µM
T4 sequence (whole entry): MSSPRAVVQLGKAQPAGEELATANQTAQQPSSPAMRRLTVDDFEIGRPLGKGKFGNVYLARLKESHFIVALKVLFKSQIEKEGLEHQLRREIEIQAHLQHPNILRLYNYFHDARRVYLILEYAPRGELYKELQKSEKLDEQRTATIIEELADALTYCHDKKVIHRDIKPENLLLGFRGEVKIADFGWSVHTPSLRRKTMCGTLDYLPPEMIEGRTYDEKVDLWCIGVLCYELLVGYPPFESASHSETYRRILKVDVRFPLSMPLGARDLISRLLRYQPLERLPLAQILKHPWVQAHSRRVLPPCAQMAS

[15] = biological target: T4, Aurora kinase C (Homo sapiens); conditions: at 1 µM
[16] = biological target: Serine/threonine-protein kinase 10 (Homo sapiens) (UniProt O94804); conditions: at 0.1 µM
[17] = biological target: Serine/threonine-protein kinase 10 (Homo sapiens) (UniProt O94804); conditions: at 1 µM
[18] = biological target: T5, Mitogen-activated protein kinase kinase kinase kinase 2 (Homo sapiens) (UniProt Q12851); conditions: at 0.1 µM
T5 sequence (whole entry): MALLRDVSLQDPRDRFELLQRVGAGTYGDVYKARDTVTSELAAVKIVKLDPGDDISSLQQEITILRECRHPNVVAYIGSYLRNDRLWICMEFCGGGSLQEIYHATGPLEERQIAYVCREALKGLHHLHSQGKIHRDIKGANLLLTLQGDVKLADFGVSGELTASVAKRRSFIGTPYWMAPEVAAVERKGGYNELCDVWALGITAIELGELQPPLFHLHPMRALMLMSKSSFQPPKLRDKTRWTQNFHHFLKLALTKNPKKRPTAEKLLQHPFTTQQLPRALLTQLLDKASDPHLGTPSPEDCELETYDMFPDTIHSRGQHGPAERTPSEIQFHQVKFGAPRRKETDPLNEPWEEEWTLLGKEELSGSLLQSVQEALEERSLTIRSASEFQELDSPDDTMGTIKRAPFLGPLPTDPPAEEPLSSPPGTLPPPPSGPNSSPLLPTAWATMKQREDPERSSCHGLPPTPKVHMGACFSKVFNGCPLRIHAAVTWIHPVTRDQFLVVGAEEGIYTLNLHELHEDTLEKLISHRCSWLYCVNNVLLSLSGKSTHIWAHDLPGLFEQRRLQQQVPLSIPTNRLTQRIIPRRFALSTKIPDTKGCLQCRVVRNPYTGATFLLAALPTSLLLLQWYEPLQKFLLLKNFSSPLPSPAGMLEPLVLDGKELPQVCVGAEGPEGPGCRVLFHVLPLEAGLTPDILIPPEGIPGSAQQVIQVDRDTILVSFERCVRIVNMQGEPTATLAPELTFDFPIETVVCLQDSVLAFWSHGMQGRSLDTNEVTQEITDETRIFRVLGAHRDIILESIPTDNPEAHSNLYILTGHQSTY

[19] = biological target: T5, Mitogen-activated protein kinase kinase kinase kinase 2 (Homo sapiens); conditions: at 1 µM
[20] = biological target: Mitogen-activated protein kinase kinase kinase kinase 4 (Homo sapiens) (UniProt O95819); conditions: at 0.1 µM

Sequence of Serine/threonine-protein kinase 10 (Homo sapiens) (O94804 whole entry, looked up): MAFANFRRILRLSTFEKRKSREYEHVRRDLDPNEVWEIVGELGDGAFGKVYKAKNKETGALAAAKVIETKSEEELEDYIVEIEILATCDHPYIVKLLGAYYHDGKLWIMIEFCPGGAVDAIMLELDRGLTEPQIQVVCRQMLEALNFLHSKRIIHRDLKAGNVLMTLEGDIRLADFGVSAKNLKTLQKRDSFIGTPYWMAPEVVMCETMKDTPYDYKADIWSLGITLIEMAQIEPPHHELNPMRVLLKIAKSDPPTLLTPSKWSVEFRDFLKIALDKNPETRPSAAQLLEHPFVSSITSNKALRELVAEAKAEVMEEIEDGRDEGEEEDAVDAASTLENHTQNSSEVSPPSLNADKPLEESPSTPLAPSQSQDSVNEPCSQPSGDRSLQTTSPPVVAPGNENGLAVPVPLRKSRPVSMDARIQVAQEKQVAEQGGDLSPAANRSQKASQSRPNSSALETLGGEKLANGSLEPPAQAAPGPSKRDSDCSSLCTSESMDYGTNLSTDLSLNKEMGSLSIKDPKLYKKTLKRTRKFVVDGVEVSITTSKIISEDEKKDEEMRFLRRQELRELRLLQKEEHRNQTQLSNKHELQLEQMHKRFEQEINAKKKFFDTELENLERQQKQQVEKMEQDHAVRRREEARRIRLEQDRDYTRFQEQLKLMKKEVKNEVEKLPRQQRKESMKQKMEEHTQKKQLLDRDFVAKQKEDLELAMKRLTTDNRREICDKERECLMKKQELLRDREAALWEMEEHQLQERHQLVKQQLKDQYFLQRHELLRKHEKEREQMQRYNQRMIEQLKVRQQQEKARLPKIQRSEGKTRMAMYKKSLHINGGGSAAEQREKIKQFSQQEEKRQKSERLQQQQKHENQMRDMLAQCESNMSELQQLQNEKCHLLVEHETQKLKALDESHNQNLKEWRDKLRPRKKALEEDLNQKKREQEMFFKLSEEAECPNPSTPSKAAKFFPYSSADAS
Sequence of BDNF/NT-3 growth factors receptor (Homo sapiens) (Q16620 32-822 limits assumed): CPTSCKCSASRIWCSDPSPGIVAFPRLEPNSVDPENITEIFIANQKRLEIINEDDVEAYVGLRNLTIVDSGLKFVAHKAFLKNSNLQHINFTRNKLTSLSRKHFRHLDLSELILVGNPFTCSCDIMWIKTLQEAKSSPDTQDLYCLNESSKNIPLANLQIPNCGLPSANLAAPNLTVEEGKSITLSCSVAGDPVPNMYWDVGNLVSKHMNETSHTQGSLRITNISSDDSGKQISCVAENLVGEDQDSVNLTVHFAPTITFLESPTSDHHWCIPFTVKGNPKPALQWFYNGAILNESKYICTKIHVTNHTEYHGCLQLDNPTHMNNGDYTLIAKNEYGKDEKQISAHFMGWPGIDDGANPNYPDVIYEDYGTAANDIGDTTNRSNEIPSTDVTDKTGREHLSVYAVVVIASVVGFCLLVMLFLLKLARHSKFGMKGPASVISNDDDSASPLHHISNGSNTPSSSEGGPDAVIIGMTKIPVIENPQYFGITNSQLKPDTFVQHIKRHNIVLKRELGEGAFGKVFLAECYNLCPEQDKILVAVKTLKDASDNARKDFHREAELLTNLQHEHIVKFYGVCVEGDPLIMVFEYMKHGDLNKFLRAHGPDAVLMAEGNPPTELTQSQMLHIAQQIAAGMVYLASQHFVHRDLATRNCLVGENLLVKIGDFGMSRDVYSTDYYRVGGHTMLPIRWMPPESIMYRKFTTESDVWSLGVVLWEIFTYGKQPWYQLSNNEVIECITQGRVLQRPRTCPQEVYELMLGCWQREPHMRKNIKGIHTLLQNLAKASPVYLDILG
Sequence of High affinity nerve growth factor receptor (Homo sapiens) (P04629 33-796 limits assumed): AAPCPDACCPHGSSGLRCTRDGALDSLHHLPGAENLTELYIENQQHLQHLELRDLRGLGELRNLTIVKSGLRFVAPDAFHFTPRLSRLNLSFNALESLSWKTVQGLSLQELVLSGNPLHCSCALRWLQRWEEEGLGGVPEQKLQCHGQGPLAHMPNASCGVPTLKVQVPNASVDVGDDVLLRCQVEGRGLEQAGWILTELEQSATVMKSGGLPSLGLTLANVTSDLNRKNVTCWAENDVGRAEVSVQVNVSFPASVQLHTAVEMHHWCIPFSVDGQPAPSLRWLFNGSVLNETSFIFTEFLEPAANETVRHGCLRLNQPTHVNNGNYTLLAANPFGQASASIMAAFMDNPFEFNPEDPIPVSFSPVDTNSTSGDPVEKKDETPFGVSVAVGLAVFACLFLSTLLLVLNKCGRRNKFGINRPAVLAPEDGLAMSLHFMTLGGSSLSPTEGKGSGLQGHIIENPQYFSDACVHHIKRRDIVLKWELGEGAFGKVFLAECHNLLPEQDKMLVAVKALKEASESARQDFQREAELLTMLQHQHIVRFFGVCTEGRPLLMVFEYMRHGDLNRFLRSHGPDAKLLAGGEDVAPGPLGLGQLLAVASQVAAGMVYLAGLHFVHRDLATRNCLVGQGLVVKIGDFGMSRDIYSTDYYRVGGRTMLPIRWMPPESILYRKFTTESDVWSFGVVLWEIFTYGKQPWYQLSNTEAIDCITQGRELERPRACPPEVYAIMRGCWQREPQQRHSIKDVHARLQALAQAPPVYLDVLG
Sequence of Non-receptor tyrosine-protein kinase TYK2 (Homo sapiens) (P29597 whole entry): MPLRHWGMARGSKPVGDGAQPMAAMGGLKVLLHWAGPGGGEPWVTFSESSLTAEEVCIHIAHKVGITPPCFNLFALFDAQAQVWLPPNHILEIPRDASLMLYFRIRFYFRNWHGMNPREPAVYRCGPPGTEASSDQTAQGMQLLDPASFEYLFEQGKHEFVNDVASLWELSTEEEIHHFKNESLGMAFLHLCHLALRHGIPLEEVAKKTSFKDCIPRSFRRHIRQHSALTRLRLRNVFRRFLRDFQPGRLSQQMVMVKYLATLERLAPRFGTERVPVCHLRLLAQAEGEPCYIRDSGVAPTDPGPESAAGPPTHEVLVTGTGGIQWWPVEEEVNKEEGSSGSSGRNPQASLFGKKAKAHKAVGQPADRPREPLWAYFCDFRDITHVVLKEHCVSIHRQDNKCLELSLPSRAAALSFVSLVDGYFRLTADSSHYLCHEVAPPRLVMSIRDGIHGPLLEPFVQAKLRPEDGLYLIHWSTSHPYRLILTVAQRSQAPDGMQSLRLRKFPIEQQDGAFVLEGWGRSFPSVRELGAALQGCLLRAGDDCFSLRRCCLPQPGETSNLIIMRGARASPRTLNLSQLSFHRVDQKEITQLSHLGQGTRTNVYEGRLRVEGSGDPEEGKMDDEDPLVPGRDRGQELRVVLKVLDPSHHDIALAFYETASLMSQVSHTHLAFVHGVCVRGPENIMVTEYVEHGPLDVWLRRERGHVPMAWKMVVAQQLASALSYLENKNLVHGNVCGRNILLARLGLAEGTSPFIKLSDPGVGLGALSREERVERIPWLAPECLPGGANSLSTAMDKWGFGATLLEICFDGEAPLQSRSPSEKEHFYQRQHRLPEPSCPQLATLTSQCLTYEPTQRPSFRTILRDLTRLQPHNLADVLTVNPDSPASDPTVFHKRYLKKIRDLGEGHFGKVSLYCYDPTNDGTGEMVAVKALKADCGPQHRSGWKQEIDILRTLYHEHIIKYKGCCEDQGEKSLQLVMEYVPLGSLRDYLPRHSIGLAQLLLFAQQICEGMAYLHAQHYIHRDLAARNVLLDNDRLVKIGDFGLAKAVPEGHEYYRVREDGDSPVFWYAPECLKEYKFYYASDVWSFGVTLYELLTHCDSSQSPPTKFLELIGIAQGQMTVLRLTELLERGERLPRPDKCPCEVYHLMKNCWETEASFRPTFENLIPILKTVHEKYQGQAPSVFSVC
Sequence of NT-3 growth factor receptor (Homo sapiens) (Q16288 32-839 limits assumed): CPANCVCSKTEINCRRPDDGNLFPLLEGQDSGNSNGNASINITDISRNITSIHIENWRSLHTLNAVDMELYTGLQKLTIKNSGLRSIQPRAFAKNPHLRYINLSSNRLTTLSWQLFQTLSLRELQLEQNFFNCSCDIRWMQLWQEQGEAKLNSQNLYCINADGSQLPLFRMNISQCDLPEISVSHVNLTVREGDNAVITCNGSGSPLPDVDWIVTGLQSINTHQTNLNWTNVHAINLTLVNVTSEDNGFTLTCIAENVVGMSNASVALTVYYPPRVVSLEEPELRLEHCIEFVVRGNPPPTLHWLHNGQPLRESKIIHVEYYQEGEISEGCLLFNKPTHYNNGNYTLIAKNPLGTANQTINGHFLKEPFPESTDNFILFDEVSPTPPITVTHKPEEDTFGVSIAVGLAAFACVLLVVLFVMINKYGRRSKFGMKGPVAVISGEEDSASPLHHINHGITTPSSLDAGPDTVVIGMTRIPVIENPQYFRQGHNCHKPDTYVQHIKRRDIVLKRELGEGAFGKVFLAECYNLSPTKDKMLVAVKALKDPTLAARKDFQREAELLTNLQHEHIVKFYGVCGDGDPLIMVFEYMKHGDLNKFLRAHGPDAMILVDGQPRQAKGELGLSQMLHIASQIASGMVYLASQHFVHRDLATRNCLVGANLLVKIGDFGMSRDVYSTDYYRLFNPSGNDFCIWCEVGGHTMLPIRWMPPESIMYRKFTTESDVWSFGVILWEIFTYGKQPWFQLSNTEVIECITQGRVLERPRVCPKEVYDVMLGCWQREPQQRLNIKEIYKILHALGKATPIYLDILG
Sequence of Aurora kinase B (Homo sapiens) (Q96GD4 whole entry): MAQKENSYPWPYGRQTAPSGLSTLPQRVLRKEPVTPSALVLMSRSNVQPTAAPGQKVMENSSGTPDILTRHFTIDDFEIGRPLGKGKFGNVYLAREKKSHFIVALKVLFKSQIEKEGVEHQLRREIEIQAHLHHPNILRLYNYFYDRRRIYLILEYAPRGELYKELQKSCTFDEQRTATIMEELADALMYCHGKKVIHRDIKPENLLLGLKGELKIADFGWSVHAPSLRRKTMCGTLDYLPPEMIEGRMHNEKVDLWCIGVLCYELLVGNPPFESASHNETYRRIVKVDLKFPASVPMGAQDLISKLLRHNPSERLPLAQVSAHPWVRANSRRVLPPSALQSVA

SMILES	inhibition [1]	inhibition [2]	inhibition [3]	inhibition [4]	inhibition [5]	inhibition [6]	inhibition [7]	inhibition [8]	inhibition [9]	inhibition [10]	inhibition [11]	inhibition [12]	inhibition [13]	inhibition [14]	inhibition [15]	inhibition [16]	inhibition [17]	inhibition [18]	inhibition [19]	inhibition [20]
CCS(=O)(=O)c1ccc(OC)c(Nc2ncc(-c3ccccc3Cl)o2)c1	5.58%	1.97%	8.35%	3.33%	12.5%	1.52%	10.3%	-3.24%	9.34%	1.49%	10.9%	-1.57%	5.12%	1.38%	-2.79%	2.59%	6.5%	0.68%	5.1%	4.85%
NC(=O)c1ccc(Oc2nccc(-c3c(-c4ccc(F)cc4)ncn3C3CCNCC3)n2)cc1	5.13%	4.3%	5.18%	3.1%	4.93%	8.98%	6.85%	-1.79%	12.5%	3.58%	2.99%	2.63%	3.74%	2.2%	0.43%	7.75%	8.82%	-0.61%	1.55%	1.45%
CCN(CC)Cc1ccc(Nc2nccc(-c3cnn4ncccc34)n2)cc1	12.1%	4.49%	7.47%	2.83%	5.86%	0.47%	1.91%	-7.84%	29.4%	4.39%	34.3%	27.5%	63.7%	38%	84.6%	7.37%	18%	3.21%	21.2%	5.41%
N#Cc1ccc(Oc2nccc(-c3c(-c4ccc(F)cc4)ncn3C3CCNCC3)n2)cc1	0.26%	2.91%	4.54%	2.17%	3.17%	-0.35%	1.69%	-3.12%	8.89%	3.21%	4.78%	3.58%	5.49%	0.14%	3.86%	6.19%	8.89%	0.91%	4.07%	3.8%
Fc1ccc(-c2ncn(C3CCNCC3)c2-c2ccnc(Oc3ccc(Oc4ccccc4)cc3)n2)cc1	5.66%	2.54%	2.27%	2.44%	1.66%	8.91%	5.95%	-1.07%	7.56%	2.89%	0.96%	4.04%	3.66%	0.06%	0.55%	5.52%	6.96%	2.54%	9.5%	4.44%
Cc1ccc(C(=O)NC(C)C)cc1-c1ccc(C(=O)NCC2CC2)cc1	0.4%	-1.41%	0.73%	0.1%	1.79%	-1.45%	-1.03%	1.94%	-5.81%	-3.2%	-2.53%	-0.47%	2.24%	-0.96%	1.27%	-2.21%	-5.65%	-0.39%	1.59%	-2.82%
